Experiment [1] has as its target human Protein Tyrosine Phosphatase Non-receptor Type 1 (PTPN1), PTPN1 (gene 5770) (UniProt P18031). The experiment in a line: NVS_ENZ_hPTPN1: NovaScreen (NVS) Enzymatic Assay for human Protein Tyrosine Phosphatase Non-receptor Type 1 (PTPN1) (AID 2283201). In short, it runs like this: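 Chemicals were first tested in duplicate at 25 uM, and those passing threshold went on to singleton concentration series topping at 50 uM. Recombinant enzyme, specific substrate, product separated by mobility shift, fluorescence read at 1.33 h; activity loss relative to DMSO.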

The target of experiment [2] is Tyrosine-protein phosphatase non-receptor type 11 (Homo sapiens) (UniProt Q06124). The experiment in a line: NVS_ENZ_hPTPN11: NovaScreen (NVS) Enzymatic Assay for human Protein Tyrosine Phosphatase Non-receptor Type 11 (PTPN11) (AID 2283202). In short, it runs like this: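 Compounds first tested in duplicate at 25 uM; those reaching ~30% inhibition rerun in singleton concentration-response, top 50 uM. Phosphatase activity measured after 0.5 h by fluorescence with mobility-shift separation, relative to DMSO.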
Tyrosine-protein phosphatase non-receptor type 11 (Homo sapiens), sequence (Q06124 whole entry, looked up): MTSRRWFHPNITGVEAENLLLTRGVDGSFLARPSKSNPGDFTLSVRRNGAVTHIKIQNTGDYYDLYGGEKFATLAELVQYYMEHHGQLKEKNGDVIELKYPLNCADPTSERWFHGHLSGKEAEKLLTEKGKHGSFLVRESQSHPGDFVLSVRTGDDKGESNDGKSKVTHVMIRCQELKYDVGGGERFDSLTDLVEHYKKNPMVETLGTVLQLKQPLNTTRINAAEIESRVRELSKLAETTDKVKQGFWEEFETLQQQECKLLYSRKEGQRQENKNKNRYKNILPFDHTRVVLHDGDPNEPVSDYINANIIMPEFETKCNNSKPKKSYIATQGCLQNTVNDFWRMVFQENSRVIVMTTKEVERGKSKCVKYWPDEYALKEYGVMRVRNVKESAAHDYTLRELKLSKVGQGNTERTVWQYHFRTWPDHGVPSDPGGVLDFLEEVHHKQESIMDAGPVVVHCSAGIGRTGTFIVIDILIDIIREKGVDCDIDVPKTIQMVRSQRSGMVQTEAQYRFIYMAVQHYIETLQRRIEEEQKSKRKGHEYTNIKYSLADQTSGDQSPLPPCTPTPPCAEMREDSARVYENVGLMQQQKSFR

Experiment [3] concerns the target human Phosphatase and Tensin Homolog (PTEN), PTEN (gene 5728) (UniProt P60484). In words: NVS_ENZ_hPTEN: NovaScreen (NVS) Enzymatic Assay for human Phosphatase and Tensin Homolog (PTEN) (AID 2283203). In short, it runs like this:
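Loss of fluorescent product signal after mobility-shift separation reports PTEN activity, recombinant human enzyme, 1 h after compound addition. Single 25 uM duplicate screen, then concentration-response on actives; DMSO baseline.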

Experiment [4] has as its target human Protein Tyrosine Phosphatase Receptor Type M (PTPRM), PTPRM (gene 5797) (UniProt P28827). The experiment in a line: NVS_ENZ_hPTPRM: NovaScreen (NVS) Enzymatic Assay for human Protein Tyrosine Phosphatase Receptor Type M (PTPRM) (AID 2283215). In short, it runs like this: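 Read-out is fluorescence after electrophoretic separation of substrate and product, taken 1.33 h post-dosing with recombinant enzyme. Compounds screened at 25 uM in duplicate, then concentration series for actives; activity as signal loss relative to DMSO.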

The target in experiment [5] is human Protein Phosphatase, Mg2+/Mn2+ Dependent 1A (PPM1A), PPM1A (gene 5494) (UniProt P35813). The experiment in a line: NVS_ENZ_hPPM1A: NovaScreen (NVS) Enzymatic Assay for human Protein Phosphatase, Mg2+/Mn2+ Dependent 1A (PPM1A) (AID 2283198). In short, it runs like this:
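Primary screen in duplicate at 25 uM, with actives then titrated to a maximum of 50 uM. Recombinant PPM1A dephosphorylation of fluorescent substrate measured at 1 h, with substrate and product separated by mobility shift; inhibition fitted against DMSO.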

The next experiment addresses PPP2CA (gene 5515) (UniProt P67775). In words: NVS_ENZ_hPPP2CA: NovaScreen (NVS) Enzymatic Assay for human Protein Phosphatase 2 Aatalytic subunit Alpha (PPP2CA) (AID 2283199). In short, it runs like this:
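Cell-free phosphatase activity: fluorescent substrate turnover by recombinant human enzyme, resolved by mobility shift at 1.33 h. Compounds passing the 25 uM duplicate primary screen were rerun in singleton series with a 50 uM top concentration.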

The target of experiment [6] is Serine/threonine-protein phosphatase PP1-alpha catalytic subunit (Homo sapiens) (UniProt P62136). In words: NVS_ENZ_hPPP1CA: NovaScreen (NVS) Enzymatic Assay for human Protein Phosphatase 1 Aatalytic subunit Alpha (PPP1CA) (AID 2283200). In short, it runs like this: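 Chemicals were first screened in duplicate at 25 uM, and those passing threshold (e.g. 30% inhibition) were run as concentration series to 50 uM. Cell-free recombinant protein, 1.33 h read, fluorescent substrate/product mobility-shift detection, normalised to DMSO.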
Serine/threonine-protein phosphatase PP1-alpha catalytic subunit (Homo sapiens), sequence (P62136 whole entry, looked up): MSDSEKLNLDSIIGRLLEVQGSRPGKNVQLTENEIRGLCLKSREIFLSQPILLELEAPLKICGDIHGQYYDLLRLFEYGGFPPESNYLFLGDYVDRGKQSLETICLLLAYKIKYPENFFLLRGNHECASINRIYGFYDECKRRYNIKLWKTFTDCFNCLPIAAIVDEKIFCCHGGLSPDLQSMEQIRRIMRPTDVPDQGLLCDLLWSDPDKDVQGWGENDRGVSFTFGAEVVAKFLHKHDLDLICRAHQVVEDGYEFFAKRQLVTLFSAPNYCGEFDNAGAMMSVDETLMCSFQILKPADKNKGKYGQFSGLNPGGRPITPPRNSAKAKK

Experiment [7] has as its target Tyrosine-protein phosphatase non-receptor type 12 (Homo sapiens) (UniProt Q05209). In words: NVS_ENZ_hPTPN12: NovaScreen (NVS) Enzymatic Assay for human Protein Tyrosine Phosphatase Non-receptor Type 12 (PTPN12) (AID 2283204). In short, it runs like this:
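Single-concentration duplicates (25 uM) preceded singleton concentration-response up to 50 uM for chemicals passing threshold. Cell-free recombinant PTPN12 activity was read 1.33 h after dosing via fluorescence after mobility-shift separation; loss of signal versus DMSO.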

In experiment [8] the target is Tyrosine-protein phosphatase non-receptor type 13 (Homo sapiens) (UniProt Q12923). In words: NVS_ENZ_hPTPN13: NovaScreen (NVS) Enzymatic Assay for human Protein Tyrosine Phosphatase Non-receptor Type 13 (PTPN13) (AID 2283205). In short, it runs like this:
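Screened first at a single 25 uM in duplicate; compounds passing the threshold (e.g. 30% inhibition) were rerun in concentration series, top 50 uM. Recombinant enzyme, fluorescent substrate, mobility-shift separation, 0.5 h read. Data fitted as inhibition relative to DMSO.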

The target of experiment [9] is human Protein Tyrosine Phosphatase Non-receptor Type 2 (PTPN2), PTPN2 (gene 5771) (UniProt P17706). The experiment in a line: NVS_ENZ_hPTPN2: NovaScreen (NVS) Enzymatic Assay for human Protein Tyrosine Phosphatase Non-receptor Type 2 (PTPN2) (AID 2283207). In short, it runs like this: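 Activity measured as fluorescence after mobility-shift separation of substrate and product, 1 h after compound. Duplicate single-point 25 uM primary testing, concentration series for actives; inhibition scored as signal loss relative to DMSO baseline.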

Experiment [10] concerns the target human Protein Tyrosine Phosphatase Non-receptor Type 6 (PTPN6), PTPN6 (gene 5777) (UniProt P29350). The experiment in a line: NVS_ENZ_hPTPN6: NovaScreen (NVS) Enzymatic Assay for human Protein Tyrosine Phosphatase Non-receptor Type 6 (PTPN6) (AID 2283210). In short, it runs like this: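 Recombinant human PTPN6 from SF9 cells, enzyme activity followed by fluorescence after mobility-shift separation of substrate and product at 1.33 h. Chemicals first tested at a single 25 uM in duplicate, then confirmed across concentration series; loss of signal relative to DMSO.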

Experiment [11] deals with human Protein Tyrosine Phosphatase Receptor Type B (PTPRB), PTPRB (gene 5787) (UniProt P23467). The experiment in a line: NVS_ENZ_hPTPRB: NovaScreen (NVS) Enzymatic Assay for human Protein Tyrosine Phosphatase Receptor Type B (PTPRB) (AID 2283211). In short, it runs like this:
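Recombinant human PTPRB with a fluorescent substrate, product separated by electrophoretic mobility shift; read 1 h after dosing. Primary screen in duplicate at 25 uM; actives then retested in concentration series; loss of signal versus DMSO.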

Experiment [12] addresses human Protein Tyrosine Phosphatase Receptor Type C (PTPRC), PTPRC (gene 5788) (UniProt P08575). The experiment in a line: NVS_ENZ_hPTPRC: NovaScreen (NVS) Enzymatic Assay for human Protein Tyrosine Phosphatase Receptor Type C (PTPRC) (AID 2283212). In short, it runs like this: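 Absorbance-based phosphatase activity of human PTPRC protein extracted from yeast was measured 1 h post-dosing. Compounds first tested at 25 uM in duplicate, then those passing threshold in singleton concentration series to 50 uM.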

The target in experiment [13] is human Protein Tyrosine Phosphatase Receptor Type F (PTPRF), PTPRF (gene 5792) (UniProt P10586). The experiment in a line: NVS_ENZ_hPTPRF: NovaScreen (NVS) Enzymatic Assay for human Protein Tyrosine Phosphatase Receptor Type F (PTPRF) (AID 2283213). In short, it runs like this:
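Cell-free fluorescence enzyme assay with recombinant protein and substrate; product separated by electrophoretic mobility shift. Read 1 h after dosing, single 25 uM duplicate screen, then concentration-response up to 50 uM; loss of signal vs DMSO.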

Experiment [14] has as its target human Rho Associated Coiled-coil Containing Protein Kinase 1 (ROCK1), ROCK1 (gene 6093) (UniProt Q13464). In words: NVS_ENZ_hROCK1: NovaScreen (NVS) Enzymatic Assay for human Rho Associated Coiled-coil Containing Protein Kinase 1 (ROCK1) (AID 2283214). In short, it runs like this: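 Compounds first run in duplicate at 25 uM against recombinant human ROCK1, then followed in concentration series. Kinase activity was read 1 h post-dosing by fluorescence with mobility-shift separation, as signal loss relative to DMSO.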

Experiment [15] concerns the target human Raf-1 Proto-Oncogene, serine/threonine Kinase (RAF1), RAF1 (gene 5894) (UniProt P04049). The experiment in a line: NVS_ENZ_hRAF1: NovaScreen (NVS) Enzymatic Assay for human Raf-1 Proto-Oncogene, serine/threonine Kinase (RAF1) (AID 2283216). In short, it runs like this: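 Single-point screening at 25 uM (duplicate), followed by singleton concentration-response to 50 uM maximum for chemicals exceeding threshold. Enzyme activity from fluorescent substrate-product mobility-shift separation after 1 h, relative to DMSO.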

For experiment [16], the target named is human Sirtuin 2 (SIRT2), SIRT2 (gene 22933) (UniProt Q8IXJ6). The experiment in a line: NVS_ENZ_hSIRT2: NovaScreen (NVS) Enzymatic Assay for human Sirtuin 2 (SIRT2) (AID 2283217). In short, it runs like this: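 Single-point duplicate screen at 25 uM, then concentration-response (max 50 uM) for chemicals passing threshold. Enzyme activity of recombinant human SIRT2 measured after 1 hr by fluorescence with mobility-shift separation of product; DMSO baseline.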

In experiment [17] the target is Tyrosine-protein phosphatase non-receptor type 14 (Homo sapiens) (UniProt Q15678). In words: NVS_ENZ_hPTPN14: NovaScreen (NVS) Enzymatic Assay for human Protein Tyrosine Phosphatase Non-receptor Type 14 (PTPN14) (AID 2283206). In short, it runs like this: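 Fluorescent substrate turnover by recombinant human PTPN14 was measured 0.5 h after compound addition, with substrate and product separated by mobility shift. Single-point screening at 25 uM, then concentration-response up to 50 uM for chemicals meeting threshold (e.g., 30% inhibition).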

Experiment [18] concerns the target human Protein Tyrosine Phosphatase Non-receptor Type 4 (PTPN4), PTPN4 (gene 5775) (UniProt P29074). The experiment in a line: NVS_ENZ_hPTPN4: NovaScreen (NVS) Enzymatic Assay for human Protein Tyrosine Phosphatase Non-receptor Type 4 (PTPN4) (AID 2283208). In short, it runs like this:
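Screened in duplicate at 25 uM, with hits then titrated to a top concentration of 50 uM. Recombinant Sf9-derived PTPN4 turnover was read by fluorescence with electrophoretic separation, 1.33 h after compound addition. DMSO served as baseline.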

The structures appear in SMILES notation. Where “and” joins values, the source holds several entries; their conditions need not be identical. Equal values may be shown once. Inconclusive results are not listed. Some structures have more than one record in an assay (separate samples or runs), and their calls can disagree. Calls of active or inactive are those of the source. Rule for the calls: active = hit-call score of the fitted dose curve at least 0.9, where 1 is the maximum; inconclusive = response in the unintended direction; inactive = score below 0.9.

human Protein Tyrosine Phosphatase Receptor Type C (PTPRC), PTPRC (gene 5788), sequence (P08575 whole entry, looked up): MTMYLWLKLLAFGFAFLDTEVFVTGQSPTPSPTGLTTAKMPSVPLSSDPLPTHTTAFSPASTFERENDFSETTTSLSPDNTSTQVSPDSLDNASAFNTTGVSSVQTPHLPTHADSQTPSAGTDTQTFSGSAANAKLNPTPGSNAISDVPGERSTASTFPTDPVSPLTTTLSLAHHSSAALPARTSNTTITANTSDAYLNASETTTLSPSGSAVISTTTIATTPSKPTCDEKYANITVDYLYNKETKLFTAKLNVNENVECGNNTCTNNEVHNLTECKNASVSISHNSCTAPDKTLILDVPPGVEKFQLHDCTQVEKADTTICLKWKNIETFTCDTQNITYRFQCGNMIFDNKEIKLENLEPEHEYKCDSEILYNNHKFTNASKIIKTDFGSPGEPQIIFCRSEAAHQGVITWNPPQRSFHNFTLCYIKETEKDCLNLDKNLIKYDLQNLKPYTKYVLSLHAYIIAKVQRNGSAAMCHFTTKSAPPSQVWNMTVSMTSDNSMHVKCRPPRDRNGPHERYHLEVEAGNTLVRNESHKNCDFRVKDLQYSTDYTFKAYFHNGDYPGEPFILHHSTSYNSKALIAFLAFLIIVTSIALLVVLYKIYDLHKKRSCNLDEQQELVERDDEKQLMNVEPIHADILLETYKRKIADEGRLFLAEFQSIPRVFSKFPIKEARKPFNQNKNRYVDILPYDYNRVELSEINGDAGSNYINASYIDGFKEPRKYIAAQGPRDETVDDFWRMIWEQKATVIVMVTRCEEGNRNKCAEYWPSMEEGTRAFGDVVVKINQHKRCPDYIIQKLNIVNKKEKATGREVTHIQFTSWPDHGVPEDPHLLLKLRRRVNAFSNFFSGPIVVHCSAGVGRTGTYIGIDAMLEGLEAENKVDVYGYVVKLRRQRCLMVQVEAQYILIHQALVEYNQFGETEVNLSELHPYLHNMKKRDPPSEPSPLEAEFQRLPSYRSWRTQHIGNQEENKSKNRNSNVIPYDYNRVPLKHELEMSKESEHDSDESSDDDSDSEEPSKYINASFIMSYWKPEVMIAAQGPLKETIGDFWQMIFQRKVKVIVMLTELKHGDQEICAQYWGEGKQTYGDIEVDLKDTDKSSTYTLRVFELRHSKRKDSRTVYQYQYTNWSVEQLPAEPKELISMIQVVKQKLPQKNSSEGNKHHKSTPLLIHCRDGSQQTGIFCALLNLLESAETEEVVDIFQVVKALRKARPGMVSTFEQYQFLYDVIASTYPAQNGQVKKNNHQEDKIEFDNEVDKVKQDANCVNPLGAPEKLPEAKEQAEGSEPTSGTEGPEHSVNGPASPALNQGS
human Protein Tyrosine Phosphatase Receptor Type F (PTPRF), PTPRF (gene 5792), sequence (P10586 whole entry, looked up): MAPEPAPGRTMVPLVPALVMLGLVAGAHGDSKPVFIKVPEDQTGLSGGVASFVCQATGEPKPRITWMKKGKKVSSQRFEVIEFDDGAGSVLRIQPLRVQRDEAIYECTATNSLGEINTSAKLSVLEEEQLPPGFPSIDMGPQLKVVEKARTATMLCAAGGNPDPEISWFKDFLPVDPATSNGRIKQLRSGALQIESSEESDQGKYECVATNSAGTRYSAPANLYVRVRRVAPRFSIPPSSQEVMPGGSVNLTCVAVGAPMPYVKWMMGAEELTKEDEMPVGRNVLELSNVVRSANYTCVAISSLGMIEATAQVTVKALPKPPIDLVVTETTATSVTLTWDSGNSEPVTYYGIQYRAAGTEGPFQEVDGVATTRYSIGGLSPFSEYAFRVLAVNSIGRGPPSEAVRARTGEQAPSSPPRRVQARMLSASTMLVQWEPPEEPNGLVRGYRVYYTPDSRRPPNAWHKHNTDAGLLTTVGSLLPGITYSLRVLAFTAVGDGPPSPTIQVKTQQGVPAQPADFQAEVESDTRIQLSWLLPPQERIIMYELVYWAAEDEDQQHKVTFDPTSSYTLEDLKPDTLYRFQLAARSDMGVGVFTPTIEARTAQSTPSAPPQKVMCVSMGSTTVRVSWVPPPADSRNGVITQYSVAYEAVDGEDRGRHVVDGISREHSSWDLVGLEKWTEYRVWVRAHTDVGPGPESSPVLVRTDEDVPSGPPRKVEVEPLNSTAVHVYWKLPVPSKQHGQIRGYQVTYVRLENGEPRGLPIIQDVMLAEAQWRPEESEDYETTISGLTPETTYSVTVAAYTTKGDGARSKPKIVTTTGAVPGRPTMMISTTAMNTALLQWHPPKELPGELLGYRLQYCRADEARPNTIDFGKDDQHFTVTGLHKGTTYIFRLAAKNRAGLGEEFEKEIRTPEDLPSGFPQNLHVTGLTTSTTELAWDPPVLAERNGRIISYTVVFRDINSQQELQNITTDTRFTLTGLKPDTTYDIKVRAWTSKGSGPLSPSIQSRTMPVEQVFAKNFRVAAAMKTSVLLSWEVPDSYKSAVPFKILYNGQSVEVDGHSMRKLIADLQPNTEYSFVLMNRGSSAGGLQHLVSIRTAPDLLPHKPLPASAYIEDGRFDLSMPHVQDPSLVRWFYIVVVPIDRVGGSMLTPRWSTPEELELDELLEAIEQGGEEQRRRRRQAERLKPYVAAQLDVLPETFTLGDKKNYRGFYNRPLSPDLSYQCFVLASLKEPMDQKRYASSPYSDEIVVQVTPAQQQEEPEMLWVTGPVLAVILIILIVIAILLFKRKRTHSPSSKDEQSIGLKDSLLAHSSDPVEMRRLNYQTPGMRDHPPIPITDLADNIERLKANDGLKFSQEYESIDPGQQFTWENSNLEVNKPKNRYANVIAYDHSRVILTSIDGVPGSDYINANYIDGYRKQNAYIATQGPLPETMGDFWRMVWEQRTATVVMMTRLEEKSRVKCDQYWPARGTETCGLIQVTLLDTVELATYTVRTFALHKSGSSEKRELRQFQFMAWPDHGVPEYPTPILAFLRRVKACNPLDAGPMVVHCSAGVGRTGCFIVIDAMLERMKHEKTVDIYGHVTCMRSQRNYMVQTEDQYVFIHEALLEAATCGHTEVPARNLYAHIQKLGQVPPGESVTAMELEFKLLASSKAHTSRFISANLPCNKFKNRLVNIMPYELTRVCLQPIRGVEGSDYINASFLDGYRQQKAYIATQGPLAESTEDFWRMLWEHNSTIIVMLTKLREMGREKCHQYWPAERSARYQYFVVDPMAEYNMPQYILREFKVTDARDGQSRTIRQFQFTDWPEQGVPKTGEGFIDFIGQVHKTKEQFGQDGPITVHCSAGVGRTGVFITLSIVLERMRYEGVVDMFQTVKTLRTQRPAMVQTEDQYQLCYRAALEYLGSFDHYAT
human Protein Tyrosine Phosphatase Non-receptor Type 1 (PTPN1), PTPN1 (gene 5770), sequence (P18031 whole entry, looked up): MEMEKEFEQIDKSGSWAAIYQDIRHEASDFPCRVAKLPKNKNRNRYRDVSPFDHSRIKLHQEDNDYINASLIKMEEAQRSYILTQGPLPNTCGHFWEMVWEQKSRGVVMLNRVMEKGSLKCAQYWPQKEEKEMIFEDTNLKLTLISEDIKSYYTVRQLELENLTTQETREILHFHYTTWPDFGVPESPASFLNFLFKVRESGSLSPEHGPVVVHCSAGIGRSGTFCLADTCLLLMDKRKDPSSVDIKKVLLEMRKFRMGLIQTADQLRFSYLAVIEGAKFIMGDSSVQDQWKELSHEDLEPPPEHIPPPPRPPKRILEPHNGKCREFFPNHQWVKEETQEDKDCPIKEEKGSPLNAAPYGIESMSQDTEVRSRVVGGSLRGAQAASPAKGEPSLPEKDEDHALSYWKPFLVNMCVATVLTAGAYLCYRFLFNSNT
human Phosphatase and Tensin Homolog (PTEN), PTEN (gene 5728), sequence (P60484 whole entry, looked up): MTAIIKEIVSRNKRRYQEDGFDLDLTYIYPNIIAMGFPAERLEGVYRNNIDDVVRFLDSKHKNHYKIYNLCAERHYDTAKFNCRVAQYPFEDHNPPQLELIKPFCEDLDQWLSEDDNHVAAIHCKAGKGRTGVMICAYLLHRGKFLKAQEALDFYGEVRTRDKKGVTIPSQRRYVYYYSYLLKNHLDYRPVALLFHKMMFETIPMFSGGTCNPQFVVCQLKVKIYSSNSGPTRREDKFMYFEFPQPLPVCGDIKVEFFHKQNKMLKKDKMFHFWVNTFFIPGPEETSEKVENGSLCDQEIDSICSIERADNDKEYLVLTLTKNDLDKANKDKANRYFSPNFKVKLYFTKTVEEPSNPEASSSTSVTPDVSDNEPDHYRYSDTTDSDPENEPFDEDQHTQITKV

For the compound `N#Cc1c(Cl)c(Cl)c(Cl)c(C#N)c1Cl`, the result in experiment [1], in experiment [3] and in experiment [4] was inactive. The half-maximal activity concentration (AC50) (commonly the concentration giving half of the maximal activity seen) in [2] was 40 µM (active).
`O=S(=O)(O)C(F)(F)C(F)(F)C(F)(F)C(F)(F)C(F)(F)C(F)(F)C(F)(F)C(F)(F)F`: the compound was called inactive in experiment [5], in [1] and in [12]. Besides, the AC50 with PPP2CA (gene 5515) was 7.02 µM (active) and 5.37 µM (active); in experiment [6], 11.5 µM (active) and 18.4 µM (active); in experiment [1] it was 26.9 µM (active); in [2] it was 19.6 µM (active) and 15.5 µM (active); in [3] it was 7.35 µM (active) and 26.9 µM (active); in experiment [7] it was 20.7 µM (active) and 30 µM (active) and 30.1 µM (active). The half-maximal activity concentration (AC50) in experiment [8] was 10.5 µM (active) and 36.6 µM (active); in experiment [9] it was 38.9 µM (active); in [10] it was 34.8 µM (active); in [11], 18.7 µM (active) and 37.6 µM (active); in [12] it was 17.1 µM (active) and 15.2 µM (active); in [13], 14.8 µM (active) and 13.1 µM (active). For the same compound, the AC50 in [14] was 39 µM (active); in [4], 23.6 µM (active) and 43 µM (active); in experiment [15], 33.2 µM (active) and 24.5 µM (active); in experiment [16], 6.66 µM (active).
For the compound `[2H]C1([2H])[n+]2ccccc2-c2cccc[n+]2C1([2H])[2H]`, the AC50 in experiment [6] was 4.96 µM (active); in [3], 2.29 nM (active). Besides, the call in experiment [2] was inactive.
Consider `CC(C)(C)C(O)/C(=C\c1ccc(Cl)cc1Cl)n1cncn1` (stereo not given), for which, in [9], the result was inactive.
Consider `CCC(C)(C)C(=O)OC1=C(c2ccc(Cl)cc2Cl)C(=O)OC12CCCCC2`, for which, in experiment [4], the outcome was inactive. Further, the AC50 in experiment [16] is 18.9 µM (active).
For the compound `CCOc1nc(NC)nc(NC(=O)NS(=O)(=O)c2ccccc2C(=O)OC)n1`, the result in [15] was inactive.
As to `C[C@H]1[C@H](c2ccc(Cl)cc2)SC(=O)N1C(=O)NC1CCCCC1`, the compound was called inactive in [17].
For `CC[C@H](C)[C@H]1O[C@]2(C=C[C@@H]1C)C[C@@H]1C[C@@H](C/C=C(\C)[C@@H](O[C@H]3C[C@H](OC)[C@@H](O[C@H]4C[C@H](OC)[C@@H](O)[C@H](C)O4)[C@H](C)O3)[C@@H](C)/C=C/C=C3\CO[C@@H]4[C@H](O)C(C)=C[C@@H](C(=O)O1)[C@]34O)O2` (tested in a mixture with another compound), the call in [2] was inactive. For the same compound, the AC50 in experiment [9] was 41.1 µM (active); in experiment [4], 45.3 µM (active).
As to `ClC1C(Cl)C(Cl)C(Cl)C(Cl)C1Cl` (stereo not given), in experiment [3], the result was inactive.
Turning to `Oc1cc(Cl)ccc1Oc1ccc(Cl)cc1Cl`, the outcome (with PPP2CA (gene 5515); in experiment [2]; in experiment [7]; in [11]) was inactive.
`CNC(=O)CSP(=S)(OC)OC`: the outcome in experiment [10], in [11] and in experiment [13] was inactive.
Take `O=C1c2ccccc2C(=O)N1SC(Cl)(Cl)Cl`: the call in experiment [9] and in experiment [18] was inactive.
Regarding `N#CN`, the compound was called inactive in experiment [6].

The record behind these values is PubChem BioAssay (EPA / NIEHS).
